# Reference: PubChem BioAssay
# Several values for one entry are separate records, joined by “and”; a condition that tells them apart may be missing. Identical values can stand only once. Activity calls are given as the source filed them. Cut-off read from the data, not from the text of the source, unless noted: active = inhibition above about 80%; inactive = the rest.
# Legend:
# [1] = test system: Aerobactin synthetase IucA (Klebsiella pneumoniae); assay: inhibition of K. pneumoniae IucA enzyme – biochemical, Tocris library, absorbance (AID 1345561; call rule not given here;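 note: 100% = enzyme without compound and 0% = no enzyme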); details: purified IucA enzyme assay, absorbance (OD) read-out; stronger effect = lower value;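 tested at 8 µM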
# [2] = viability loss with induced miR-34 in A549 – imaging, A549 dox-inducible miR-34, nuclei and caspase counts, primary screen (AID 1347080;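 active = compounds whose cell count with miR-34 switched on is under 0.7 times the count with it off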); details: A549 miR-34 inducible, Hoechst nuclei count, 48 h
# [3] = MELAS cybrid and Rieske KO viability enhancers – cell-based, MELAS cybrids, Rieske KO mouse fibroblasts, CellTiter-Glo, primary screen (AID 1508586;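 active = mean z-score across replicates of 1.96 or higher in either the MELAS or the Rieske mutant cell line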;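 note: z relative to plate mean and SD of compound and empty wells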); details: low glucose
# [4] = galactose survival enhancers in mitochondrial complex I cybrids – cell-based, galactose medium, ATP luminescence, primary screen (AID 1645843;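 active = z-score of at least 1.8 in each of two replicates, scored against plate mean and spread of sample wells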;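 note: positive z means more ATP and so rescue of galactose-driven cybrid death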); details: complex I mutant cybrid cells, 72 h, stronger effect = higher value
# [5] = growth inhibition, single agent or in combination, cell-based, chromothripsis tumors, cisplatin or BGB combos (AID 1671449); details: LFS_MB_P medulloblastoma cells;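 note: cells exposed for 96 hours; 0% = vehicle DMSO and 100% = killing by high DMSO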
# [6] = growth inhibition, single agent and combos, cell-based, chromothripsis tumors, cisplatin or BGB combos (AID 1671450); details: HDN33 neuroblastoma cells, stronger effect = higher value;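 note: cells exposed to compound for four days; 0% = vehicle DMSO and 100% = cell killing by high DMSO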
# [7] = growth inhibition, single agents and combos, ICB984, cell-based, cisplatin or BGB combos, synergistic combos for chromothripsis tumors (AID 1671451; call rule not given here;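 note: cells exposed for 96 hours before readout; 0% = vehicle DMSO and 100% = killing by high DMSO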); details: ICB984 medulloblastoma cells, drug combinations, stronger effect = higher value
# [8] = growth inhibition, single agents and combos, LFS_MB_1R, cell-based, cisplatin or BGB combos, synergistic combos for chromothripsis tumors (AID 1671452); details: LFS_MB_1R medulloblastoma cells, stronger effect = higher value;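 note: cells exposed for 96 hours before readout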
# [9] = growth inhibition, single agents and combos, HTB85, cell-based, BGB or cisplatin IC20 combos, synergistic combos for chromothripsis tumors (AID 1671453); details: HTB85 osteosarcoma cells, drug combinations, stronger effect = higher value;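 note: cells exposed for 96 hours before readout; 0% = vehicle DMSO and 100% = high DMSO killing control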
# [10] = growth inhibition, single agents and combos, CRL2098, cell-based, BGB or cisplatin IC20 combos, synergistic combos for chromothripsis tumors (AID 1671454); details: CRL2098 osteosarcoma cells, drug combinations, stronger effect = higher value;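 note: cells exposed for 96 h before readout; 0% = vehicle DMSO and 100% = killing by high DMSO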
# [11] = growth inhibition, single agents and combos, HD-MB03, cell-based, BGB or cisplatin IC20 combos, synergistic combos for chromothripsis tumors (AID 1671455; in the data active = inhibition above about 83%;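 note: 0% = vehicle DMSO and 100% = high DMSO as cytotoxic control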); details: HD-MB03 medulloblastoma cells, stronger effect = higher value
# [12] = growth inhibition, single agents and combos, UWB1.289, cell-based, BGB or cisplatin combos, synergistic combos for chromothripsis tumors (AID 1671456); details: UWB1.289 ovarian carcinoma cells, stronger effect = higher value;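 note: cells exposed to compound for four days; 0% = vehicle DMSO and 100% = killing by high DMSO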
# [13] = growth inhibition, single agents and combos, LFS_MB_2R, cell-based, cisplatin combos, synergistic combos for chromothripsis tumors (AID 1671457); details: LFS_MB_2R medulloblastoma cells, stronger effect = higher value;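 note: cells exposed to compound for four days before readout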
# [14] = growth inhibition, MDA-MB-436, cell-based, BGB or cisplatin combos, synergistic combos for chromothripsis tumors (AID 1671458; call rule not given here;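 note: cells exposed for 96 hours; 0% = vehicle DMSO and 100% = killing by high DMSO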); details: MDA-MB-436 breast carcinoma growth inhibition, drug combinations, stronger effect = higher value
# [15] = UWB1.289_BRCA1 ovarian cancer growth, cell-based, BGB or cisplatin combinations (AID 1671459); details: UWB1.289 BRCA1 ovarian carcinoma, drug combinations, stronger effect = higher value
# [16] = drug combination toxicity in non-malignant astrocytes – cell-based, BGB or cisplatin IC20 combos, cytotoxicity control for chromothriptic childhood tumor combination screen (AID 1671460); details: Human astrocytes, viability inhibition, drug combinations, at 0.5 µM, stronger effect = higher value;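 note: cells exposed to compounds for 96 hours before viability readout; 0% = vehicle and 100% = killing control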
# [17] = BT084 cell growth, single and combined drugs, ICGC_MB145, cisplatin and BGB IC40 combos (AID 1671461); details: BT084 medulloblastoma cells, drug combinations, stronger effect = higher value;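 note: cells exposed to drugs for 96 hours; 0% = vehicle DMSO and 100% = high DMSO full killing control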
# [18] = RCMB18 cell growth, single agent and combined, cisplatin and BGB IC40 combos (AID 1671462); details: RCMB18 medulloblastoma cells, stronger effect = higher value;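 note: cells exposed to compound for four days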
# [19] = CRL1545 cell growth, single agent and combined, cisplatin and BGB IC20 combos (AID 1671464); details: CRL1545 osteosarcoma cells, stronger effect = higher value;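 note: cells exposed to compound for 96 hours before readout; 0% = vehicle DMSO and 100% = high DMSO killing control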
# [20] = measured here: combination with BGB IC40, at 0.05 µM
# [21] = measured here: with BGB IC20 combination, at 0.5 µM
# [22] = measured here: with cisplatin IC20 combination, at 0.5 µM
# [23] = measured here: combination with cisplatin, at 0.5 µM
# [24] = measured here: combination with cisplatin, at 5 µM
smiles,measurement,setting,value
O=C(COc1cccc2c(=O)[nH]ccc12)c1ccccc1,remaining activity,[1],129% (inactive)
same,fold change,"[2]; stronger effect = lower value, cell number ratio, induced over uninduced",0.93 (inactive) and 0.917 (inactive)
same,fold change,[2]; measured here: relative caspase fold change +Dox/-Dox,0.39 and 1.29
same,cell count,"[2]; measured here: total cells with miR-34 induction, stronger effect = lower value",8870 and 8400
same,cell count,[2]; measured here: total cells without miR-34 induction,9530 and 9170
same,z-score,"[3]; MELAS cybrid survival, CellTiter-Glo 48 h, stronger effect = higher value",-0.468 (inactive)
same,z-score,"[3]; Rieske KO mouse fibroblast survival, CellTiter-Glo 72 h",0.438
same,z-score,[4],-0.28 (inactive)
same,inhibition,"[5]; at 0.5 µM, stronger effect = higher value",-16.5% (inactive)
same,inhibition,"[5]; measured here: combination with BGB IC20, at 0.005 µM",-16.8%
same,inhibition,"[5]; measured here: combination with BGB IC40, at 0.005 µM",-36.3%
same,inhibition,[5]; [20],-53.7%
same,inhibition,"[5]; measured here: combination with cisplatin, at 0.5 µM, stronger effect = higher value",-36.1%
same,inhibition,"[5]; measured here: combination with cisplatin, at 5 µM, stronger effect = higher value",-39.6%
same,inhibition,"[6]; BGB combo, at 5 µM",-30.5%
same,inhibition,[6]; at 0.5 µM,-19.3% (inactive)
same,inhibition,"[6]; cisplatin combo, at 5 µM",0.128%
same,inhibition,[6]; [21],-14.4%
same,inhibition,[6]; [22],-33.6%
same,inhibition,"[6]; single agent, at 5 µM",5.27%
same,inhibition,"[7]; BGB IC20 combo, at 0.005 µM",-2.15%
same,inhibition,"[7]; BGB IC40 combo, at 0.005 µM",-17.7%
same,inhibition,"[7]; BGB IC40 combo, at 0.05 µM",-10.1%
same,inhibition,[7]; at 0.5 µM,-21.4% (inactive)
same,inhibition,"[7]; cisplatin combo, at 0.05 µM",-14.1%
same,inhibition,"[7]; cisplatin combo, at 0.5 µM",-12.6%
same,inhibition,"[7]; cisplatin combo, at 5 µM",-29.1%
same,inhibition,"[7]; measured here: 5 uM single agent, at 5 µM",-6.87%
same,inhibition,[8]; at 0.5 µM,-3.67% (inactive)
same,inhibition,[8]; [20],3.04%
same,inhibition,[8]; [23],4.91%
same,inhibition,[8]; [24],-55.9%
same,inhibition,[9]; at 0.5 µM,-2.5% (inactive)
same,inhibition,"[9]; measured here: with BGB IC20, at 0.5 µM",-2.96%
same,inhibition,"[9]; measured here: with BGB IC20, at 5 µM",-14.8%
same,inhibition,"[9]; measured here: with cisplatin IC20, at 0.5 µM",-15.8%
same,inhibition,"[9]; measured here: with cisplatin IC20, at 5 µM",-9.52%
same,inhibition,"[9]; single agent, at 5 µM",-11.8%
same,inhibition,[10]; at 0.5 µM,-77.2% (inactive)
same,inhibition,"[10]; measured here: combination with BGB at IC20, at 0.5 µM",-43.7%
same,inhibition,"[10]; measured here: combination with cisplatin at IC20, at 0.5 µM",-122%
same,inhibition,[11]; at 0.5 µM,-12.7% (inactive)
same,inhibition,"[11]; measured here: combo with BGB at IC20, at 0.5 µM",-9.35%
same,inhibition,"[11]; measured here: combo with cisplatin at IC20, at 0.5 µM",-24.1%
same,inhibition,[12]; at 0.5 µM,-8.68% (inactive)
same,inhibition,"[12]; measured here: inhibition with BGB combination, at 0.05 µM",-22.4%
same,inhibition,"[12]; measured here: inhibition with cisplatin combination, at 0.05 µM",-23.8%
same,inhibition,[13]; at 0.5 µM,-15.2% (inactive)
same,inhibition,[13]; [23],-23.3%
same,inhibition,[13]; [24],-11.3%
same,inhibition,[14]; at 0.5 µM,-8.48% (inactive)
same,inhibition,"[14]; measured here: BGB combination, at 0.5 µM",-12.1%
same,inhibition,"[14]; measured here: BGB combination, at 5 µM",-20.7%
same,inhibition,"[14]; measured here: cisplatin combination, at 0.5 µM",-11.8%
same,inhibition,"[14]; measured here: cisplatin combination, at 5 µM",-15.5%
same,inhibition,"[15]; BGB combination, concentration series, at 5 µM",17.1%
same,inhibition,[15]; at 0.5 µM,-4.72% (inactive)
same,inhibition,"[15]; cisplatin combination, concentration series, at 5 µM",-1.24%
same,inhibition,[16],18.8% (inactive)
same,inhibition,[16]; measured here: combo with BGB IC20,3.19%
same,inhibition,[16]; measured here: combo with cisplatin IC20,27.2%
same,inhibition,[17]; at 0.5 µM,-16.5% (inactive)
same,inhibition,"[17]; cisplatin combination, at 0.5 µM",-34.9%
same,inhibition,"[17]; cisplatin combination, at 5 µM",-2.7%
same,inhibition,"[17]; measured here: BGB IC40 combination 0.05 uM, at 0.05 µM",-29.5%
same,inhibition,"[17]; single agent, at 5 µM",2.36%
same,inhibition,[18]; at 0.5 µM,-1.53% (inactive)
same,inhibition,"[18]; cisplatin combo, at 5 µM",-22.8%
same,inhibition,"[18]; measured here: BGB IC40 combination, at 0.05 µM",-14.7%
same,inhibition,[18]; [23],-4%
same,inhibition,"[18]; single agent, at 5 µM",-18.5%
same,inhibition,[19]; at 0.5 µM,-12.7% (inactive)
same,inhibition,[19]; [21],-33.3%
same,inhibition,[19]; [22],-4%
same,inhibition,"[19]; single agent, at 0.05 µM",2.29%
same,inhibition,"[19]; single agent, at 5 µM",-29.9%
